We go through 32 compounds from PubChem BioAssay AID2553 (Johns Hopkins Ion Channel Center, 2010).

In all, about 310,000 compounds went through this assay and about 3,300 (1.1%) were called active.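 Rule for the calls: active = B-score under library mean minus 3 SD, initial fluorescence not abnormally high, positive integrated signal ratio; inactive = the rest.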 What follows is part of a selection rich in actives, with near analogues and random picks from the rest.

Short transient receptor potential channel 6 (Mus musculus), sequence (Q61143 whole entry, looked up): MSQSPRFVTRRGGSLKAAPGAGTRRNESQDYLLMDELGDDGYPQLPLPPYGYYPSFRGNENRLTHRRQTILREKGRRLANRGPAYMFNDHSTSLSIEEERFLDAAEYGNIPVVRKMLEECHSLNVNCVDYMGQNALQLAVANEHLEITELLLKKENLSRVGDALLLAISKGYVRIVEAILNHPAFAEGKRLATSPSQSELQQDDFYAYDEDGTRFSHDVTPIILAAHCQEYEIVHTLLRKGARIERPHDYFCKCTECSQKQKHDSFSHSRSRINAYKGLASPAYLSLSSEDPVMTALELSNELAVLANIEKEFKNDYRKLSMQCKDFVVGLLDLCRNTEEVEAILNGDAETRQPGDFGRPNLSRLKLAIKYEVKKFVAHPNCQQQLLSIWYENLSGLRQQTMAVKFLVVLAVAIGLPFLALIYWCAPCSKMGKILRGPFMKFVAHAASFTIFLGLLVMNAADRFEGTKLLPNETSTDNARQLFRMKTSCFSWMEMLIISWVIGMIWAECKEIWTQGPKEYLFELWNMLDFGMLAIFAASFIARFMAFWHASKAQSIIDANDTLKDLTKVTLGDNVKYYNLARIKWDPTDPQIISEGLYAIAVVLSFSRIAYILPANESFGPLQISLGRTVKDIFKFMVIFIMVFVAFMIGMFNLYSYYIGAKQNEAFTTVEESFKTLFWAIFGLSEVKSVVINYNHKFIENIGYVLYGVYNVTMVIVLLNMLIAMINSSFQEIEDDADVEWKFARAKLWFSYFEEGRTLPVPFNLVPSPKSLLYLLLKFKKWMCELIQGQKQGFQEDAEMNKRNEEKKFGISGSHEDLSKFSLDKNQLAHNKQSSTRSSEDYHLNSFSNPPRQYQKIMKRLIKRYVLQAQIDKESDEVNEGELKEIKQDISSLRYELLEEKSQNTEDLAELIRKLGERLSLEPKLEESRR

The experiment addresses Short transient receptor potential channel 6 (Mus musculus) (UniProt Q61143). Description: mouse TRPC6 channel inhibitors, primary screen, cell-based, HEK293, membrane potential dye (AID 2553).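 For B-score: B-score derived from integrated fluorescence ratio over the kinetic read; more negative B-score means stronger inhibition of depolarization.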 Particulars: ACh-evoked depolarization, at 10 µM; stronger effect = lower value.
With `CCCN=C1NC(=O)C(CC(=O)NCCc2ccc(OC)c(OC)c2)S1` (configuration not stated), the B-score entry was “inactive”.
In the case of `Clc1ccc(C2=CSC3=Nc4cccc5cccc(c45)N23)cc1`, the B-score result was “inactive”.
For `CN1CCN(c2nc(Nc3ccc(O)cc3)nc3ccccc23)CC1`, the B-score was -11.6 (active).
For `O=C(NCc1ccccc1)C1C(=O)N(Cc2ccccc2)C(=O)C1C1(O)CCCC1` (configuration not stated), the B-score entry is “inactive”.
As to `O=C(Cn1cc(-c2nnnn2-c2ccc(Cl)cc2)c(=O)c2ccccc21)c1ccccc1`, the B-score entry was “inactive”.
Consider `Cc1cc(OCC(=O)N(C)c2c(N)n(Cc3ccccc3)c(=O)[nH]c2=O)c(C(C)C)cc1Cl`, for which the B-score entry was “inactive”.
As for `O=C(O)C1CCCCC1C(=O)N1CCN(S(=O)(=O)c2ccc(F)cc2)CC1` (configuration not stated), the B-score entry was “inactive”.
In the case of `CN1CCN(C(=O)c2ccc(NS(=O)(=O)c3ccccc3)cc2)CC1` it was “inactive”; in that of `CC(=O)c1cc(NC(=O)c2ccccc2)c(=O)oc1/C=C/N(C)C`, -5.52 (active).
As to `Cc1c(Br)ccc(NC(=O)COc2ccccc2C(N)=O)c1C`, the B-score result is “inactive”.
For the compound `COc1ccccc1CCNC(=O)C(=O)NCCC1CCCCN1S(=O)(=O)c1cccs1` (configuration not stated), the B-score result is “inactive”.
In the case of `N=c1c2c3c(sc2ncn1CCCN1CCOCC1)CCCCC3`, the B-score was -5.61 (active).
As for `S=c1[nH]c2ccccc2c2ccccc12`, the entry is “inactive”.
Turning to `CC(C)c1ccc(NC(=O)Cn2ncc3ccccc32)cc1`, the B-score is -5.5 (active).
In the case of `CCOc1ccc2nc(NC(=O)c3cc([N+](=O)[O-])ccc3N3CCOCC3)sc2c1` it was “inactive”; in that of `CCOC(=O)C1CCN(Cc2c(C(=O)N3CCOCC3)nc3c(C)cccn23)CC1`, “inactive”.
`Cc1ccc(NC(=O)COC(=O)CNC(=O)c2ccc(Cl)cc2Cl)cc1S(=O)(=O)N1CCOCC1`: the B-score entry is “inactive”.
For `COc1c(C=O)c(CCN(C)C(=O)c2ccc(F)cc2)cc2c1OCO2`, the B-score result was “inactive”.
For the compound `Cc1ccc(C(C(=O)NCC2CCCO2)N(C(=O)c2snc(C(N)=O)c2N)c2ccc(C(C)C)cc2)o1` (configuration not stated), the B-score entry was “inactive”.
Regarding `CC(=O)Nc1ccc(NS(=O)(=O)c2cc(C)sc2C)cc1`, the B-score result is “inactive”.
As for `COc1ccccc1CN1CCN(C(c2ccccc2)c2ccccc2)CC1`, the entry is “inactive”.
As to `Cc1ccc2nc3c(cc(C(=O)NCCc4ccccc4)c(=N)n3CC3CCCO3)c(=O)n2c1` (configuration not stated), the B-score result was “inactive”.
For `CC(=O)c1ccc(S(=O)(=O)Nc2ccc(C(=O)NCC(c3ccccc3)N(C)C)cc2)cc1` (configuration not stated), the B-score entry is “inactive”.
For `CN1CCN(c2ccc(NC(=O)c3ccccc3)cc2)CC1`, the B-score entry was “inactive”.
Consider `O=C(O)c1ccccc1C(=O)Nc1ccccc1[N+](=O)[O-]`, for which the B-score result was “inactive”.
In the case of `O=S(=O)(c1ccc(Cl)s1)N1CCC2(CC1)OCCO2`, the B-score entry is “inactive”.
For `O=C1c2ccccc2C(=O)c2c1cccc2N1CCN(CCO)CC1`, the B-score is -11.5 (active).
Regarding `CN1CCN(S(=O)(=O)c2cccc(C(=O)N3CCc4ccccc43)c2)CC1`, the B-score result is “inactive”.
For the compound `CC(C)N1CCC(N2CCN(Cc3cccnc3)CC2CCO)CC1` (configuration not stated), the B-score result was “inactive”.
Take `CN1CCN(c2ccc([N+](=O)[O-])c(Sc3nc4ccccc4[nH]3)c2)CC1`: the B-score was -5.53 (active).
For `Clc1ccc(-n2nnnc2-c2cnc(-c3ccccn3)nc2-c2cccs2)cc1`, the B-score was -6.02 (active).
As for `c1ccc(-n2nnnc2-c2cccnc2)cc1`, the B-score entry was “inactive”.
